Bioassay records from PubChem BioAssay.
Many of the other results were omitted from the sample, so hits are more common in it than they were.
NPR1 activator – GC-A stimulated cGMP production enhancers – HEK293 GC-A cells, cGMP TR-FRET, EC30 ANP, primary screen; Atrial natriuretic peptide receptor 1 (Homo sapiens), P16066; 0% at EC30 ANP, 100% saturating ANP; activation, % at 10 µM; 370,000 compounds, 0.14% hits; in the data active = activation above about 40%
GC-B act – human GC-B receptor activators, primary screen, HEK293 GC-B cells, cGMP TR-FRET, EC30 CNP; 370,000 compounds, 0.11% hits; Atrial natriuretic peptide receptor 2 (Homo sapiens), P20594; activation, % at 10 µM; 0% at EC30 CNP, 100% saturating CNP;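 active = activation at 10 µM reaching about 35% in either raw or pattern-adjusted values, limit read from the data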
Target sequence (P20594 whole entry, looked up): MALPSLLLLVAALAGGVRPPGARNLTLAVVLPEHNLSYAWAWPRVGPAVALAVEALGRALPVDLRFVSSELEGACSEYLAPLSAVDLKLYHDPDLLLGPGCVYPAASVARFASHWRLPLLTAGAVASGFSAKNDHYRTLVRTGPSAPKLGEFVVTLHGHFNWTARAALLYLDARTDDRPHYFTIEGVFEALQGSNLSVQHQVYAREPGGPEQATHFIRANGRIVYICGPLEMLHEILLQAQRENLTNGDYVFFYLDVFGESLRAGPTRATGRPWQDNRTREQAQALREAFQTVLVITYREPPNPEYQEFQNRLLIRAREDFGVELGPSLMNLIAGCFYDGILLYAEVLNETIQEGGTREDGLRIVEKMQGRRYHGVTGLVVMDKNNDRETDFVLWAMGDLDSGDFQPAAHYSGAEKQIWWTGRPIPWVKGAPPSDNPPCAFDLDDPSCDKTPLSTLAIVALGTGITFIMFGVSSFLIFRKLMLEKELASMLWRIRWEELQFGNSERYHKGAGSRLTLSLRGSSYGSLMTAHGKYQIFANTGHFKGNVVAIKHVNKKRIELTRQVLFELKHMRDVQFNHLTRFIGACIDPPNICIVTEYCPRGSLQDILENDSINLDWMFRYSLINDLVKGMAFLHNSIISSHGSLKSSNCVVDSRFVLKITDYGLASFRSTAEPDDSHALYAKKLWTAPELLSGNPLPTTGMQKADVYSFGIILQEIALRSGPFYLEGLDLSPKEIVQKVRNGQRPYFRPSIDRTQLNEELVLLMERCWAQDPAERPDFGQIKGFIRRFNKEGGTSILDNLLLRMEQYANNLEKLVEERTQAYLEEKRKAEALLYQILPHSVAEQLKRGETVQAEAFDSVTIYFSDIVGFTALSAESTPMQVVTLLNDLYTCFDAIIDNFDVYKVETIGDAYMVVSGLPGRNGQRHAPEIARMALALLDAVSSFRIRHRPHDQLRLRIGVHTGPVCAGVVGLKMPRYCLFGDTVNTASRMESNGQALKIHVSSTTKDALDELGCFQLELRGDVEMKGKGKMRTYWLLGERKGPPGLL
HDAC3 inhib – HDAC3 deacetylase inhibitors, primary screen, biochemical, fluorescence, cell-free homogeneous; Histone deacetylase 3 (Homo sapiens), O15379; recombinant HDAC3, fluorogenic peptide/trypsin coupled; inhibition, % at 8.3 µM; 320,000 compounds, 0.15% hits; in the data active = inhibition above about 26%, passing the limit was not always enough
ALR inh – inhibitors of human ALR sulfhydryl oxidase, primary screen, biochemical, H2O2 detection, HRP-luminol luminescence, single point. purified ALR, DTT oxidation. inhibition, % (no concentration beside the values). 290,000 compounds, 3.8% hits;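 active = mean replicate inhibition above about 79%, with every replicate also reaching it, limit read from the data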
An asterisk follows results filed as active; ? = inconclusive; · = not tested or not shown.

SMILES | NPR1 activator | GC-B act | HDAC3 inhib | ALR inh
O=C1CCCCCN1Cc1nnc(SCc2nc3ccccc3s2)n1-c1ccccn1 | 1.8 | 1.5 | -8.0 | ·
COc1ccc(NC(=O)c2cc3ccccc3o2)cc1S(=O)(=O)N1CCCCC1 | 7.5 | 5.1 | 10.5 | 0.3
CCOC(=O)C1CCN(Cc2oc(CO)cc(=O)c2O)CC1 | 1.9 | -0.8 | 0.5 | 90.8*
CCC(CO)Nc1cccc2c1S(=O)(=O)N(Cc1cn(Cc3ccc(F)cc3)nn1)Cc1ccccc1O2 (centres undefined) | 2.2 | 6.2 | · | ·
CCCN1CCCCC(NC(=O)c2ccc(-c3ccccc3)cc2)C1=O (centres undefined) | 13.4 | -4.2 | · | ·
CC(C)(C)c1ccc(-n2nc(C(N)=O)c(O)cc2=O)cc1 | 0.1 | -0.8 | 2.8 | 8.3
C[C@@H]1C[C@H](Nc2ccccc2)c2ccccc2N1C(=O)c1cccnc1 | -1.9 | -1.5 | 4.6 | 27.0
O=C(CSc1nc2ccccc2s1)Nc1nccs1 | -2.2 | -0.1 | 0.3 | -8.8
Cc1cccc(CCNC(=O)C2CCCN(S(=O)(=O)c3cnc[nH]3)C2)c1 (centres undefined) | -4.9 | -8.1 | -1.2 | 67.5
CC(C)Cn1c(-c2nn(C)cc2Cl)n[nH]c1=S | 3.2 | -6.9 | 5.6 | 9.8
O=C(NCc1ccccc1)[C@H]1CCCN1C(=O)[C@H]1CCCN1C(=O)c1ccc(F)c(F)c1 | 2.9 | 4.1 | · | ·
Cc1nc(-c2cccc(S(=O)(=O)N3CCOCC3)c2)cs1 | -0.8 | -3.4 | 4.4 | 98.9*
CN(C)c1ccc(/C=N/NC(=O)COc2ccccc2)cc1 | -5.8 | 4.1 | -12.3 | ·
O=C(Nc1ccc(N2CCOCC2)cc1)Nc1ccc2nsnc2c1 | 1.7 | -7.0 | -3.2 | 86.5*
O=C(CCCn1c(=S)[nH]c2cc3c(cc2c1=O)OCO3)N1CCN(C2CCCCC2)CC1 | -3.4 | -6.1 | 14.7 | 82.7*
CCOC(=O)c1sc(=S)n(CC)c1N | 0.0 | -4.8 | 8.5 | 98.8*
COCc1[nH]nc2c1C(c1ccccc1)NC2=O (centres undefined) | -0.7 | 3.1 | · | ·
COc1cc2oc(-c3ccc(O)cc3)cc(=O)c2c(OC)c1O | 5.4 | 1.4 | · | ·
CNC(=O)Nc1ccc2snnc2c1 | 24.8 | -5.4 | -4.4 | 52.0
S=C(NCCNC(=S)Nc1ccccc1)Nc1ccccc1 | 1.1 | 1.7 | 1.3 | -11.8
Cc1ccccc1-c1nc(CS(=O)CC(=O)NC2CCCCC2)c(C)o1 (centres undefined) | 1.2 | 0.2 | -1.0 | 98.8*
CCOCCCNS(=O)(=O)c1ccc(NC(=O)c2ccc(OC)c([N+](=O)[O-])c2)cc1 | -7.1 | -12.1 | ? | 2.4
COc1ccccc1-c1ccc2c(c1)C(C)(Cc1ccc(F)c(Cl)c1)C(=O)N2 (centres undefined) | -7.4 | -7.4 | · | ·
CCCS(=O)(=O)c1c(S(=O)(=O)CCC)c2ccc(C(N)=O)cn2c1C(=O)c1ccccc1 | 34.8 | 41.7* | 0.3 | 11.7
COc1cc(/C=C2\SC(=S)N(NS(=O)(=O)c3ccccc3)C2=O)ccc1O | -6.3 | -5.4 | · | ·
SMILES | NPR1 activator | GC-B act | HDAC3 inhib | ALR inh
COc1cc(/C=N\N=C2/SC(CC(=O)O)C(=O)N2c2ccc(O)cc2)ccc1O (centres undefined) | -0.4 | 0.2 | 3.4 | 99.5*
Cc1cnc(C(=O)OCC(=O)Nc2ccc(OCc3ccccc3)cc2)cn1 | 1.9 | -5.8 | -4.7 | -11.1
COC(=O)c1nnn(-c2nonc2N)c1CN1CCc2ccccc21 | 2.5 | 3.8 | -7.1 | 97.6*
COc1cccc(N2CCN(Cc3ccsc3)CC2)c1 | 4.8 | -1.2 | 3.1 | 88.6*
CC(c1ccc(F)cc1)n1c(-c2cccs2)n[nH]c1=S (centres undefined) | 2.3 | 4.8 | -11.2 | 92.7*
CCOc1ccc(N(C)c2ccc(/C=C3/SC(=S)NC3=O)cc2)cc1 | -1.8 | -3.7 | 1.5 | -1.5
Cc1cccc(C(=O)NNC2=C(C(=O)C(F)(F)F)CCC2)c1O | -2.8 | 6.2 | 13.7 | 97.3*
CC1CC(C)CN(c2ccc([N+](=O)[O-])nc2)C1 (centres undefined) | -5.2 | -0.3 | 8.8 | -11.8
O=C(Cc1ccccc1)NC1CCSc2ccccc21 (centres undefined) | -2.4 | -0.5 | 7.6 | -10.4
Cc1ccc(-c2nc(CS(=O)CC(=O)NCc3ccccc3)c(C)o2)cc1 (centres undefined) | 9.3 | 4.8 | · | 98.1*
CCC/C(O)=C1\C(=O)CCCC1=NCCc1c(C)[nH]c2ccc(OC)cc12 | -1.4 | -8.4 | -1.6 | 3.9
CN(C)c1ccc(N/C=C/C(=O)C(C)(C)C)cc1 | -1.6 | -7.9 | 1.3 | 99.4*
CC(=O)OCC(=O)N1CCN(C(=O)C(=O)c2cccc(C(F)(F)F)c2)CC1 | 2.3 | 6.0 | · | ·
COC(=O)c1cccc(NC(=O)CSc2nc3cccnc3n2C)c1 | -1.3 | -0.1 | 0.5 | 97.9*
O=C(NCc1ccc2c(c1)OCO2)c1cc(-c2ccccc2)c(N2CCOCC2)s1 | · | · | 6.0 | 8.6
Cc1ccccc1-c1nc(CS(=O)CC(=O)NC2CCCC2)c(C)o1 (centres undefined) | 0.1 | -1.6 | 8.2 | 98.5*
N/C(=N\OC(=O)c1ccco1)c1ccc(Cl)cc1 | 3.5 | 1.3 | 2.3 | 99.4*
CN(C)CCCNC(=O)c1c(N)[nH]c(C(=O)c2ccc(Br)cc2)c1-c1ccc(Br)cc1 | -2.9 | -1.3 | · | ·
COc1ccc(-n2nnnc2CNC(=O)c2c(-c3ccccc3Cl)noc2C)cc1 | 1.2 | 0.7 | · | ·
COC1=CC(=O)CC(C)C12Oc1cc(OC)cc(OC)c1C2=O (centres undefined) | 3.2 | -1.4 | -5.1 | -39.2
CCN1C(=O)/C(=C2/C=Cc3ccccc3N2CC)SC1=S | 1.9 | 4.1 | 0.2 | 99.2*
Cc1cccc(CN2[C@H](COC(=O)Nc3ccccc3)C=CS2(=O)=O)c1 | -4.0 | -6.5 | · | ·
CCOC(=O)c1c(NC(=O)C2C3C=CC(C3)C2(C)C(=O)O)sc2c1CCCC2 (centres undefined) | -4.5 | -2.5 | -1.4 | 91.0*
O=C(Cn1nnc(-c2ccccc2)n1)OCc1csc(-c2ccccc2)n1 | 6.3 | -6.0 | -4.2 | 98.8*
CN(C)[C@H]1CCN(c2ccc3c(c2)OCCCN(C2CC2)S3(=O)=O)C1 | 1.2 | -0.4 | · | ·
CN1CCN(CCCNC(=O)c2cc3c(-c4ccc(Cl)cc4)nn(C)c3s2)CC1 | 2.5 | -6.6 | · | ·
N#CCNC1CC(=O)N(c2ccccc2)C1=O (centres undefined) | 3.8 | 7.9 | 0.9 | ·
COc1ccccc1N1CCN(C(=O)CCS(=O)(=O)c2ccc3c(c2)oc(=O)n3C)CC1 | 7.8 | 0.0 | -3.6 | 87.7*
CCn1c(CNc2ccc(F)cc2)nnc1SCCN1CCCCC1 | -2.5 | 1.4 | 2.3 | 97.6*
C=CCN1C=CC=C/C1=C1\SC(=S)N(C)C1=O | 1.5 | 2.0 | 3.1 | 99.2*
